Measured values taken from PubChem BioAssay AID1159580 (chemical genetic matrix, 2015).
Among all 5,500 compounds or so, about 2,000 (36%) were called active. Roughly 18% stayed inconclusive and do not appear here. Cut-off read from the data, not from the text of the source: active = normalized growth mostly below about 0.91 (no sharp cut-off); inconclusive = no clear call, values can overlap the other calls; inactive = mostly above about 0.92. The list shows a part of the results.

Test: chemical genetic growth profiling, strain panel (AID 1159580);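 note: tested at 20 µM; growth read once vehicle control cultures reached saturation at 30 °C; 1 = growth at the plate median or of vehicle wells; lower values mean less growth of the strain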
Conditions: S. cerevisiae deletion strains, growth OD
[1] = locus YHR030C, strain SLT2, active compounds read low
[2] = locus YHR079C, strain IRE1, active compounds read low
[3] = locus YJL095W, strain BCK1, active compounds read low
[4] = locus YJR066W, strain TOR1, active compounds read low
[5] = locus YLR113W, strain HOG1, active compounds read low
[6] = locus YNL183C, strain NPR1, active compounds read low
[7] = locus YOR231W, strain MKK1, active compounds read low
[8] = locus YPL256C, strain CLN2, active compounds read low

Measured: normalized growth

CC(=O)OCC(=O)[C@@]1(O)CCC2C3CCC4=CC(=O)C=C[C@]4(C)[C@@]3(F)[C@@H](O)C[C@@]21C (stereo partly drawn)
inactive: [1] 1.07 | [2] 1.07 | [3] 1.01 | [4] 1 | [5] 0.999 | [6] 0.993 | [7] 1.05 | [8] 1.06

CC(/C=C/c1ccccc1)=N/OC(=O)c1ccccc1Cl
inactive: locus YAR019C, strain CDC15, active compounds read low 0.967 | locus YBL105C, strain PKC1, active compounds read low 0.97 | locus YBR135W, strain CKS1, active compounds read low 0.974 | locus YBR136W, strain MEC1, active compounds read low 0.969 | locus YBR160W, strain CDC28, active compounds read low 0.97 | locus YDL017W, strain CDC7, active compounds read low 0.976 | locus YDL028C, strain MPS1, active compounds read low 0.981 | locus YDL101C, strain DUN1, active compounds read low 0.976 | locus YDL108W, strain KIN28, active compounds read low 0.982 | locus YDL132W, strain cdc53, active compounds read low 0.978 | locus YDL214C, strain PRR2, active compounds read low 0.902 | locus YDR052C, strain DBF4, active compounds read low 0.981 | locus YDR054C, strain cdc34, active compounds read low 0.96 | locus YDR226W, strain ADK1, active compounds read low 0.979 | locus YDR477W, strain SNF1, active compounds read low 0.911 | locus YER123W, strain YCK3, active compounds read low 0.876 | locus YER133W, strain GLC7, active compounds read low 0.917 | locus YFL009W, strain cdc4, active compounds read low 0.974 | locus YFL029C, strain CAK1, active compounds read low 0.969 | locus YFR003C, strain YPI1, active compounds read low 0.97 | locus YFR019W, strain FAB1, active compounds read low 0.936 | locus YFR028C, strain CDC14, active compounds read low 0.969 | locus YGR040W, strain KSS1, active compounds read low 0.887 | locus YGR052W, strain FMP48, active compounds read low 0.949 | locus YGR092W, strain DBF2, active compounds read low 0.874 | [1] 0.899 | [2] 0.888 | locus YHR082C, strain KSP1, active compounds read low 0.96 | locus YHR205W, strain SCH9, active compounds read low 0.864 | locus YIL147C, strain SLN1, active compounds read low 0.974 | [3] 0.903 | locus YJL128C, strain PBS2, active compounds read low 0.955 | locus YJL157C, strain FAR1, active compounds read low 0.879 | locus YJR016C, strain ILV3, active compounds read low 0.978 | locus YJR066W, strain TOR1 (second series), active compounds read low 0.795 | [4] 0.963 | locus YKL048C, strain ELM1, active compounds read low 0.936 | locus YKL067W, strain YNK1, active compounds read low 0.907 | locus YKL101W, strain HSL1, active compounds read low 0.902 | locus YKL193C, strain SDS22, active compounds read low 0.974 | locus YKL203C, strain TOR2, active compounds read low 0.954 | locus YLR133W, strain CKI1, active compounds read low 0.896 | locus YLR403W, strain SFP1, active compounds read low 0.86 | locus YML070W, strain DAK1, active compounds read low 0.849 | locus YMR001C, strain CDC5, active compounds read low 0.97 | locus YMR205C, strain PFK2 (second series), active compounds read low 0.917 | locus YMR277W, strain FCP1, active compounds read low 0.966 | locus YNL006W, strain LST8, active compounds read low 0.984 | locus YNL020C, strain ARK1, active compounds read low 0.905 | locus YNL161W, strain CBK1, active compounds read low 0.968 | [6] 0.903 | locus YNL207W, strain RIO2, active compounds read low 0.965 | locus YNL222W, strain SSU72, active compounds read low 0.984 | locus YNL307C, strain MCK1 (second series), active compounds read low 0.899 | locus YOL078W, strain AVO1, active compounds read low 0.975 | locus YOL136C, strain PFK27, active compounds read low 0.849 | locus YOR061W, strain CKA2, active compounds read low 0.9 | locus YOR119C, strain RIO1, active compounds read low 0.961 | [7] 0.84 | locus YOR329C, strain SCD5, active compounds read low 0.974 | locus YPL031C, strain PHO85, active compounds read low 0.909 | locus YPL153C, strain RAD53, active compounds read low 0.896 | locus YPL204W, strain HRR25, active compounds read low 0.897 | locus YPL209C, strain IPL1, active compounds read low 0.966 | locus YPR025C, strain CCL1, active compounds read low 0.977 | locus YPR106W, strain ISR1, active compounds read low 0.964 | locus YPR111W, strain DBF20, active compounds read low 0.961 | strain NNK1, active compounds read low 0.963 | strain TSCII, active compounds read low 0.961
active: [5] 0.734 | [8] 0.806

O=C(/C=C/C(=O)Oc1ccccc1C(=O)O)Oc1ccccc1C(=O)O
inactive: locus YAL021C, strain ccr4, active compounds read low 0.961 | locus YAL026C, strain drs2, active compounds read low 0.988 | locus YAL030W, strain snc1, active compounds read low 0.992 | locus YBL061C, strain skt5, active compounds read low 0.983 | locus YBR009C, strain hhf1, active compounds read low 0.991 | locus YBR023C, strain chs3, active compounds read low 0.994 | locus YBR171W, strain sec66, active compounds read low 0.962 | locus YBR231C, strain swc5, active compounds read low 0.984 | locus YBR279W, strain paf1, active compounds read low 0.978 | locus YCL011C, strain gbp2, active compounds read low 0.989 | locus YCL016C, strain dcc1, active compounds read low 0.971 | locus YCL061C, strain MRC1, active compounds read low 0.995 | locus YCL069W, strain vba3, active compounds read low 0.99 | locus YCR088W, strain abp1, active compounds read low 0.987 | locus YDL005C, strain med2, active compounds read low 0.976 | locus YDL040C, strain nat1, active compounds read low 0.992 | locus YDR001C, strain nth1, active compounds read low 0.972 | locus YDR069C, strain doa4, active compounds read low 0.98 | locus YDR137W, strain rgp1, active compounds read low 0.969 | locus YDR159W, strain sac3, active compounds read low 0.971 | locus YDR195W, strain ref2 0.976 | locus YDR297W, strain sur2, active compounds read low 0.987 | locus YDR334W, strain swr1, active compounds read low 0.99 | locus YDR335W, strain msn5, active compounds read low 0.986 | locus YDR392W, strain spt3, active compounds read low 0.995 | locus YEL003W, strain gim4, active compounds read low 0.995 | locus YEL037C, strain rad23, active compounds read low 0.998 | locus YEL061C, strain CIN8 (second series), active compounds read low 0.981 | locus YER015W, strain faa2, active compounds read low 0.992 | locus YER016W, strain bim1, active compounds read low 0.971 | locus YER111C, strain swi4, active compounds read low 0.975 | locus YER155C, strain BEM2 (second series), active compounds read low 0.998 | locus YFR010W, strain ubp6, active compounds read low 0.991 | locus YGL167C, strain pmr1, active compounds read low 0.976 | locus YGL173C, strain kem1, active compounds read low 1 | locus YGL227W, strain vid30, active compounds read low 0.962 | locus YGL240W, strain doc1, active compounds read low 0.984 | locus YGL253W, strain hxk2, active compounds read low 0.995 | locus YHR013C, strain ard1, active compounds read low 0.984 | locus YHR027C, strain rpn1, active compounds read low 0.979 | [1] 1.01 | [2] 1.02 | locus YHR142W, strain chs7, active compounds read low 0.974 | locus YJL092W, strain hpr5, active compounds read low 0.989 | locus YJL095W, strain BCK1 (second series), active compounds read low 0.992 | [3] 1.02 | locus YJL115W, strain asf1, active compounds read low 0.968 | locus YJL129C, strain trk1, active compounds read low 0.964 | locus YJL154C, strain vps35, active compounds read low 0.996 | locus YJL164C, strain tpk1, active compounds read low 0.99 | locus YJL166W, strain qcr8, active compounds read low 0.997 | [4] 0.975 | locus YKL160W, strain elf1, active compounds read low 0.981 | locus YKR026C, strain gcn3, active compounds read low 0.968 | locus YKR091W, strain srl3, active compounds read low 0.978 | locus YLL001W, strain dnm1, active compounds read low 0.999 | locus YLL026W, active compounds read low 0.961 | locus YLL041C, strain sdh2, active compounds read low 0.987 | locus YLR027C, strain aat2, active compounds read low 0.985 | [5] 0.987 | locus YLR221C, strain rsa3, active compounds read low 1 | locus YLR258W, strain gsy2, active compounds read low 0.988 | locus YLR262C, strain YPT6 (second series), active compounds read low 0.996 | locus YLR320W, strain mms22, active compounds read low 1.01 | locus YLR342W, strain FKS1, active compounds read low 0.983 | locus YLR357W, strain rsc2, active compounds read low 0.987 | locus YLR370C, strain arc18, active compounds read low 0.994 | locus YLR384C, strain iki3, active compounds read low 0.976 | locus YML120C, strain ndi1, active compounds read low 0.974 | locus YMR058W, strain fet3, active compounds read low 0.984 | locus YMR125W, strain sto1, active compounds read low 0.967 | locus YMR129W, active compounds read low 0.973 | locus YMR205C, strain PFK2, active compounds read low 0.964 | locus YMR231W, strain pep5, active compounds read low 0.979 | locus YNL071W, strain lat1, active compounds read low 1 | [6] 0.976 | locus YNL209W, strain ssb2, active compounds read low 0.971 | locus YNL248C, strain rpa49, active compounds read low 0.985 | locus YNL322C, strain KRE1 (second series), active compounds read low 0.93 | locus YNR049C, strain mso1, active compounds read low 0.985 | locus YOR001W, strain rrp6, active compounds read low 1 | locus YOR070C, strain gyp1, active compounds read low 0.978 | locus YOR080W, strain dia2, active compounds read low 0.98 | locus YOR083W, strain WHI5, active compounds read low 0.935 | locus YOR106W, strain vam3, active compounds read low 0.953 | [7] 1.01 | locus YOR265W, strain rbl2, active compounds read low 0.979 | locus YOR270C, strain vph1, active compounds read low 1.02 | locus YOR290C, strain snf2, active compounds read low 0.98 | locus YPL051W, strain arl3, active compounds read low 0.984 | locus YPL078C, strain atp4, active compounds read low 0.984 | locus YPL106C, strain sse1, active compounds read low 0.973 | locus YPL240C, strain hsp82, active compounds read low 0.968 | [8] 1
